The values that follow come from PubChem BioAssay AID1220 (Sanford-Burnham Center for Chemical Genomics, 2008).

Each structure is given as a SMILES string. Screen size: about 190,000 compounds; about 1,300 (0.68%) were called active. This excerpt belongs to a sample that is enriched for actives. Unmarked numbers belong to inactive results. Rule as the data show it: active = inhibition above about 50%; inactive = the rest.

The target of the test is Mannose-6-phosphate isomerase (Homo sapiens) (UniProt P34949). The experiment in a line: MPI inhibition at elevated mannose 6-phosphate – biochemical, fluorescence intensity, high mannose 6-phosphate, primary screen (AID 1220). The following applies: recombinant PMI enzyme, coupled fluorescence intensity; at 20 µM; stronger effect = higher value.
Mannose-6-phosphate isomerase (Homo sapiens), sequence (P34949 whole entry, looked up): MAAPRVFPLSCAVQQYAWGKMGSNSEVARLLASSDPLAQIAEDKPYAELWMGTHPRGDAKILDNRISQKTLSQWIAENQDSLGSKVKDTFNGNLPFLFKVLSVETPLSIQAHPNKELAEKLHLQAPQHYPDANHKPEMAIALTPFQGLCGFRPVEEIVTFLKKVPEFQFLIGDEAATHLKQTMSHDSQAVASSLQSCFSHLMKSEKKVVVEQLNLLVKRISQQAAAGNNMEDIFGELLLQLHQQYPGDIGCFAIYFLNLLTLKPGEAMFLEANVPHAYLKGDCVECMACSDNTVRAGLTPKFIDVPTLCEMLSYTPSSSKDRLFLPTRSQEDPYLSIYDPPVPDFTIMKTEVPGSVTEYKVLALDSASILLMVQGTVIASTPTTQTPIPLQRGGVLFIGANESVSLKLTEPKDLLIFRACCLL
`Oc1ccc2ccccc2c1/C=N/c1nc2c(s1)CCCC2`: the inhibition was 46.1%. In the case of `Cc1ccn2c(-c3csc(NCc4ccco4)n3)c(C)nc2c1`, the inhibition is 48.7%. Take `Cc1ccc(-n2c(-c3ccncc3)n[nH]c2=S)c(C)c1`: the inhibition is 3.7%. The same measure for `CCc1nnc(NC(=O)CN2C(=O)c3ccccc3C2=O)s1`: -2.7%. Take `CCn1c2ccccc2c2cc(NC(=O)N3CCOCC3)ccc21`: the inhibition was 20%. Consider `CC[n+]1c(/C=C/N(C)c2ccccc2)oc2ccc(Cl)cc21`, for which the inhibition is 51.8% (active). The same measure for `CCC1CCCCN1CCNC(=O)C1CCN(S(=O)(=O)c2c(C)noc2C)CC1` (stereo not given): 1.5%; for `Cc1ccc(N=Cc2cc(Cc3ccccc3Cl)cc([N+](=O)[O-])c2O)c(O)c1`: 56.5% (active); for `O=C1c2ccccc2C(=O)c2c1oc(C(F)(F)F)c2C(=O)c1ccccc1`: -32.9%. Turning to `CN(C)c1ccc(N/C=C/C(=O)C(C)(C)C)cc1`, the inhibition is 12.9%. The value for `CCOC(=O)C(Cc1c(F)cccc1Cl)c1ccnc2nc(N)nn12` (stereo not given) was 64.8% (active); that for `[O-]/C(=C(\C(=S)Nc1cccc2ccccc12)[n+]1ccccc1)c1ccc(Cl)s1` was 5.8%. The value for `CCNC(=S)N1CCN(C(c2ccccc2)c2ccccc2)CC1` was 18.7%; that for `O=C(Nc1nc2ccccc2n1CCN1CCCCC1)c1ccc(Cl)cc1` was -11.3%; that for `O=S(=O)(/N=C(/c1ccccc1)N1CCCCC1)c1ccccc1` was 7.7%. The same measure for `O=[N+]([O-])c1ccc2c(c1Nc1ccccc1)=NC1(CCCCC1)N=2`: 58.9% (active); for `Cc1ccc2[nH]c(=O)c(CN(Cc3ccccc3Cl)C(=O)N3CCOCC3)cc2c1`: 8.8%. In the case of `CN1CCC/C1=C/C=C1\SC(=S)NC1=O`, the inhibition was 53.1% (active).

With `Oc1ccc2ccccc2c1C=Nc1ccccc1-c1nc2ccccc2[nH]1`, the inhibition is 22.9%. For `COc1ccc(/C=N/Nc2nc(N3CCCC3)nc(N3CCCC3)n2)cc1`, the inhibition was 0.1%. In the case of `CCCN1C(=O)S/C(=C\c2ccc(N3CCOCC3)cc2C)C1=O`, the inhibition is 9.4%. The same measure for `Fc1ccc2nc(N3CCOCC3)sc2c1`: -5.9%; for `CC1(C)Cc2c(ccc3ccccc23)C2=C(C(=O)N3CCCC3)C(=O)C(=O)N21`: 56% (active); for `Cc1cc(N)ccc1-n1c(C)ccc1C`: 69.4% (active). Regarding `CCCn1c(C)cc(/C=C(\C#N)C(=O)OCC(=O)NC(=O)NC(C)(C)C)c1C`, the inhibition is -3.7%. `CCN(C(=O)CSc1nnc(-c2ccncc2)n1-c1ccccc1)C1CCS(=O)(=O)C1` (stereo not given): the inhibition is -2.5%. The same measure for `Cc1ccc(C)n1-c1ccc(N(C)C)cc1`: 66.1% (active). The value for `Oc1ccc(CN2CCc3ccccc3C2)c2cccnc12` was 47.9%; that for `CS(=O)(=O)N(CC(=O)N1CCOCC1)c1ccc2c(c1)OCO2` was 1.8%; that for `COC(=O)c1cn(CC(=O)NC2CCCCCC2)c2ccccc12` was 4.4%.

For `COc1cccc(-n2c(N)c(C#N)c3ccc([N+](=O)[O-])cc3c2=O)c1`, the inhibition is 16.8%. The same measure for `CC(C(=O)Nc1ccncc1)(c1ccccc1)c1ccccc1`: 10.8%; for `NCCN=C1NS(=O)(=O)c2ccccc21`: 7.4%. The same measure for `COC(=O)Nc1sc2c(c1C(N)=O)CCC(C)C2` (stereo not given): 59.6% (active). With `Cc1ccc(NCN2C(=O)C3C4C=CC(C4)C3C2=O)cc1` (stereo not given), the inhibition is 16.9%. For the compound `CC(C)(C)c1nn(-c2ccccc2)c2[nH]c(=O)c(CNc3ccc4c(c3)OCCO4)cc12`, the inhibition was 5.7%. As to `CC(=O)c1c(C(C)=O)c(C)n(-c2cccc3cccnc23)c1C`, the inhibition was -2.3%. In the case of `O=C(CN1C(=O)S/C(=C\c2ccc(O)cc2)C1=O)c1ccccc1`, the inhibition is 12.5%.

As for `COc1cc(NC(=S)Nc2ncccc2C)cc(OC)c1OC`, the inhibition is 31%. As for `Cc1cc(C)c(C(=O)Nc2ccc(S(=O)(=O)Nc3onc(C)c3C)cc2)c(C)c1`, the inhibition is 7.8%. The same measure for `COc1cc(C2C(C#N)=C(C)NC3=C2C(=O)CC(C)(C)C3)cc(OC)c1O` (stereo not given): 66.5% (active); for `CCOc1cc(CNc2ccc(O)cc2)cc(Br)c1OCc1ccccc1F`: 29.5%; for `COc1cc(O)c(C(C)=O)cc1OC`: -17%. The same measure for `Cc1ccc(C)n1-c1ccccc1N1CCCCC1`: -1.9%.

With `O=C(Nc1c(F)cc(F)cc1Br)C1CCCO1` (stereo not given), the inhibition is 15.5%.

As to `CC(=C1C2C=CC1C1C(=O)NC(=O)C21)c1ccccc1` (stereo not given), the inhibition was 3.8%. The same measure for `S=C(Nc1ccc2cn[nH]c2c1)Nc1ccccc1Cl`: 42.1%; for `Cc1cc2ncn(CCOc3ccccc3C#N)c2cc1C`: 0.3%. As for `COc1cccc2cc(-c3ccnc(N)n3)oc12`, the inhibition is 18.3%.

Consider `CCCc1ccc(-c2cc(N)n[nH]2)cc1`, for which the inhibition is -0.8%. For the compound `Cc1c(C(N)=O)sc2ncn(CC(=O)NCCc3ccccc3)c(=O)c12`, the inhibition was -8.4%. The same measure for `S=C(Nc1ccc2c(c1)OCCO2)Nc1ccc2c(c1)OCO2`: 62.7% (active). The value for `CCC(C)(C)n1nnnc1C(c1ccncc1)N1CCC(C)CC1` (stereo not given) was -5.6%.

For the compound `CCC(C(=O)Nc1cnccn1)c1ccccc1` (stereo not given), the inhibition was 4%. The value for `CC(C)OCCCNc1ncc2c(n1)CC(c1ccc(N(C)C)cc1)CC2=O` (stereo not given) was 22.7%. The value for `O=[N+]([O-])c1ccc(O)c(C=Nc2ccc3oc(Cc4ccc(Cl)cc4)nc3c2)c1` was 61.1% (active); that for `CCCCCCC(=O)N=Nc1c(O)[nH]c2ccc([N+](=O)[O-])cc12` was 1.3%. The value for `COc1ccc(C2C3=C(Nc4ncnn42)c2ccccc2CCC3)cc1` (stereo not given) was 3.7%; that for `COc1ccc(C2C3C(=O)N(Cc4ccccc4)C(=O)C3ON2c2ccccc2)c(OC)c1OC` (stereo not given) was 15%; that for `COc1cc(CC(C#N)(CO)c2nc3ccccc3[nH]2)ccc1OC(F)F` (stereo not given) was 16.3%. As for `CCCC[n+]1ccn(C2=C([O-])c3ccccc3C(=O)/C2=N\S(=O)(=O)c2ccccc2)c1`, the inhibition is 46.3%.

`Cc1ccc2nc(N3CCOCC3)c(C=O)c(=O)n2c1`: the inhibition is 2.9%. `CC(=O)N1CCc2cc(S(=O)(=O)NC(CC(C)C)C(=O)N3CCn4c3nc3ccccc34)ccc21` (stereo not given): the inhibition was 6.2%. Turning to `CCOc1cc(NC(=S)NCc2ccco2)c(OCC)cc1NC(C)=O`, the inhibition is 7.1%. The value for `COc1ccc(Nc2ccccc2N)cc1` was 3.8%; that for `Cc1cc(S(=O)(=O)NCC(C)C)ccc1OCC(=O)NCC1CCCO1` (stereo not given) was 15.5%. The value for `COc1ccc(NC(=S)Nc2ccccc2SC)c(OC)c1` was 20.7%; that for `S=C(Nc1ccc(Cl)cc1)Nc1ccc2cn[nH]c2c1` was 56.6% (active).

For `O=C(O)C1CCC(Cn2c(SCc3cc(=O)n4cc(Br)ccc4n3)nc3ccsc3c2=O)CC1` (stereo not given), the inhibition is 5.7%. `COc1ccc(CNCc2ccco2)cc1OCc1ccccc1`: the inhibition was 10.6%. Take `CCOC(=O)C1C(c2ccccc2)N(C)OC1(O)C(F)(F)F` (stereo not given): the inhibition is 6.7%. For the compound `c1ccc(Nc2cccc(Nc3ccccc3)c2)cc1`, the inhibition was 29.3%.

For `COC(=O)c1c(C)[nH]c(O)c1C=Nc1ccc(C#N)cc1`, the inhibition is 1.7%. Turning to `Cc1cc2c3c(c1)C1(C(=O)N3C(C)(C)CC2C)C(C#N)=C(N)Oc2cc(O)ccc21` (stereo not given), the inhibition is 18.9%. Consider `Cc1sc2nc(CN3CCOCC3)nc(NCCc3ccccc3)c2c1C`, for which the inhibition is 2%.

Turning to `CN=c1scc(-c2cccs2)n1/N=C/c1ccc(O)c(O)c1O`, the inhibition is 34.6%.

For `c1ccc(COCCN2CCN(CCOCc3ccccc3)CC2)cc1`, the inhibition is 3.2%. As for `CCCOc1ccc(C(=O)c2nc3c(n2O)CCCC3)cc1`, the inhibition was -4.1%. The same measure for `COc1cc(CN2CCN(S(=O)(=O)c3ccc(NC(C)=O)cc3)CC2)cc(OC)c1O`: 50.8% (active).

For the compound `CCOC(=O)c1c(C)cc(=O)oc1C`, the inhibition is 3.9%. The same measure for `CCOC(=O)c1c(N/N=C/c2ccncc2)n[nH]c1C`: -0.3%; for `Cc1cc(C(=O)COc2cccnc2[N+](=O)[O-])c(C)n1Cc1ccco1`: 59.5% (active). `CCOC(=O)c1cnn(-c2ccccc2)c1NC(=O)CCl`: the inhibition is -1.3%.

Consider `O=C(CS(=O)(=O)c1ccccc1)Nc1nc(-c2ccc(F)cc2)cs1`, for which the inhibition was 8.2%. The same measure for `CN(Cc1ccccc1)c1ccc(S(=O)(=O)N2CCC(C(=O)O)CC2)cc1[N+](=O)[O-]`: 10.6%; for `O=C(OCCOCCN=C1NS(=O)(=O)c2ccccc21)C1CC(=O)N(c2ccccc2)C1` (stereo not given): -2.6%. The same measure for `CCOC(=O)c1c(C)oc2c1c1c(c3ccccc32)OCN(Cc2cccnc2)C1`: 67.3% (active); for `CCC(NC(C)C)C(O)c1ccc(O)c2[nH]c(=O)ccc12` (stereo not given): 11.5%. Take `Cc1onc(-c2c(F)cccc2Cl)c1C(=O)NCCO`: the inhibition is -4%. As for `CN1C(=O)CC(C(=O)O)SC1=Nc1ccc(F)cc1` (stereo not given), the inhibition was -4.1%. `CC(C)CC1(C)NC(=O)N(CC(=O)NC(=O)Nc2ccc3c(c2)OCCO3)C1=O` (stereo not given): the inhibition was 7%. As for `CC1(C)CC(=O)C=C(Nc2ccccc2O)C1`, the inhibition was 7.6%. The value for `CCOC(=O)c1ccccc1NC(=O)COC(=O)C1=COCCO1` was 3.8%. The value for `CCOc1ccccc1NC(=O)Cn1nnc(-c2ccc(OCC)c(OCC)c2)n1` was -1.1%; that for `COc1ccc(S(=O)(=O)NNC(=O)C2CC(c3cccnc3)=NO2)cc1` (stereo not given) was -11%; that for `CC1=CC(=O)C=C(C)C1=NOc1ccccc1[N+](=O)[O-]` was 54.8% (active). The same measure for `COc1ccc(CN=CC2=C(O)CNC2=O)cc1OC`: -8.2%; for `C=CCSc1nc2sc3c(c2c(=O)n1CC=C)CCc1ccccc1-3`: 33.5%; for `Cc1ccc(-c2nc(CN(CC3CCC3)CC3CCCO3)c(C)o2)s1` (stereo not given): 5.6%. Take `O=C1S/C(=C\c2ccc(N3CCOCC3)o2)C(=O)N1c1ccccc1`: the inhibition is 53.8% (active).

As a reminder, the inhibition is the change of the read-out against control, counted positive when it falls.
